MITF act: activators of MITF-driven TRPM1 promoter activity in SK-MEL-5 cells; SK-MEL-5 TRPM1-promoter luciferase, 24 h; % of positive control, neutral wells = 0; activation, % at 12.5 µM; 300,000 tested, 0.75% active;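 active = mean activation of at least 80% with every replicate also reaching 80%; inconclusive = mean reaches 80% but some replicate falls short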
esBAF inh: blocks esBAF chromatin remodeling in mouse ES cells; 350,000 tested, 2% active; Bmi1-luciferase knock-in reporter, 24 h; 100% = twice the neutral-well signal; reporter increase, % at 12.5 µM; in the data active = activation above about 40%; inconclusive = no clear call, values can overlap the other calls;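 also: a rise in the Bmi1 reporter signal indicates esBAF inhibition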
APOBEC3G inh: blocks human APOBEC3G single-stranded DNA deamination. Q9HC16. recombinant A3G, ssDNA deamination FAM/TAMRA fluorescence. inhibition, % at 20 µM. 330,000 tested, 0.28% active. AID 493012;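 active = inhibition of at least 40% at 20 µM, with no more than 30% in the related APOBEC3A deaminase screen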
Target sequence (Q9HC16 whole entry, looked up): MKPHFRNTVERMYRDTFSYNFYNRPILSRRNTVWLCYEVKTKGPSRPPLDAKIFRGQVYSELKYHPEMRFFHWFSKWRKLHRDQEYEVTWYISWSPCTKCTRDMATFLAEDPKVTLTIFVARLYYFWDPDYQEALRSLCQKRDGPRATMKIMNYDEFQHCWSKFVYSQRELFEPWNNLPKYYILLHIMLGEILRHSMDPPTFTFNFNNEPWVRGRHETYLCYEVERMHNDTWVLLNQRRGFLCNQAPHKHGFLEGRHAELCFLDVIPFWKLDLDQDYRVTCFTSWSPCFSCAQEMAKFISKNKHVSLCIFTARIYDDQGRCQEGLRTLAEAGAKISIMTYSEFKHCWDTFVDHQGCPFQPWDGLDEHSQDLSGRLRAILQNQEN
Wnt bcat act: activators of Wnt/beta-catenin signaling | Wnt/beta-catenin reporter cell assay, activator, plate reader | activation, % at 9.35 µM | 300,000 tested, 1.2% active; in the data active = activation above about 30%, passing the limit was not always enough; inconclusive = no clear call, values can overlap the other calls
PHOSPHO1 block: blocks human PHOSPHO1 phosphatase activity; inhibition, % at 13.3 µM; recombinant PHOSPHO1, absorbance phosphatase assay; 290,000 tested, 1.1% active; AID 1565; in the data active = inhibition above about 60%
A3A deaminase: blocks human APOBEC3A ssDNA deamination; P31941; recombinant A3A, FAM/TAMRA ssDNA deamination fluorescence; inhibition, % at 20 µM; 330,000 tested, 0.41% active;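 active = at least 40% inhibition at 20 µM here, with at most 30% in a related deaminase screen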
Ring1 derepress: esBAF inhibition confirmed by Ring1 de-repression; shares compounds with esBAF inh; mouse ESC E14, Ring1 mRNA RT-qPCR fold change; fold change at 33 µM; 550 tested, under 10 active; AID 743176;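 active = Ring1 gene expression raised more than 2-fold over untreated cells in both replicates at either tested dose; inconclusive = only one replicate above 2-fold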;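 also: Ring1 transcript normalised to actin housekeeping signal by TaqMan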
Fgf4 repress: represses Fgf4 in mouse ESCs, confirming esBAF inhibition; shares compounds with esBAF inh; mouse ESC E14, Fgf4 mRNA qPCR fold change; active compounds read low; Fgf4 expression fold change at 33 µM; 550 tested, 4% active;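 active = Fgf4 expression under 0.8 fold of control in both repeat measurements at one or both tested doses; inconclusive = under 0.8 fold in just a single repeat measurement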;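 also: Fgf4 transcript normalised to actin in duplex TaqMan qPCR; cells exposed to compound for 24 h before lysis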
esBAF Bmi1 qPCR: confirmation of esBAF inhibitors: Bmi1 de-repression in mouse ESCs. shares compounds with esBAF inh. mouse ESE14 ES cells, Bmi1 mRNA qPCR fold; active compounds read high. fold change at 33 µM. 550 tested, under 10 active;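 active = Bmi1 expression fold change above 6 at either tested concentration, seen in replicate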;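 also: higher fold means more Bmi1 de-repression and stronger esBAF inhibition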
A549 cytotox: kills or reduces viability of A549 cells. shares compounds with esBAF inh. A549 cytotoxicity, plate reader. cell viability change % (negative = cytotoxic), % at 25 µM, hits read low. 550 tested, under 10 active. AID 743188; call rule not given here
HepG2 cytotox SP: HepG2 cell cytotoxicity at single point; 550 tested, 4% active; AID 743189; shares compounds with esBAF inh; plate reader; active compounds read low; activity change, negative = inhibition, % at 25 µM; in the data active = activity change below about -50%
HEK293 tox SP: cytotoxicity in HEK293 cells; activity change, negative = inhibition, % at 25 µM, hits read low; 550 tested, 3% active; plate reader; shares compounds with esBAF inh; in the data active = activity change below about -38%, passing the limit was not always enough
Hits are given with their value; i = inactive; ? = inconclusive; nt = no result given. Compounds with a hit are over-represented: about 3.6% of the library has one in this group of screens.

SMILES | MITF act | esBAF inh | APOBEC3G inh | Wnt bcat act | PHOSPHO1 block | A3A deaminase | Ring1 derepress | Fgf4 repress | esBAF Bmi1 qPCR | A549 cytotox | HepG2 cytotox SP | HEK293 tox SP
CC(O)(c1ccccc1)c1nc(-c2cccc(C(=O)O)c2)cs1 (stereo not drawn) | nt | 69 | nt | i | nt | nt | i | i | i | i | i | i
C[C@H](CO)N1C[C@H](C)[C@@H](CN(C)C(=O)c2ccccc2)OCCCC[C@H](C)Oc2ccc(NC(=O)c3ccncc3)cc2C1=O | nt | i | nt | nt | nt | nt | nt | nt | nt | nt | nt | nt
COc1cc2ccccc2cc1C(=O)Nc1ccc(Br)cn1 | i | 86.1 | i | i | i | i | i | i | i | i | i | i
Cc1ccc(C)c(N2CCN(C(=O)CCc3nc(-c4ccccc4C(F)(F)F)no3)CC2)c1 | i | 73 | i | 34 | nt | i | i | i | i | i | i | i
O=C(CC(NC(=O)OCc1ccccc1)c1nn[nH]n1)OCc1ccccc1 (stereo not drawn) | nt | 75 | nt | i | nt | nt | i | i | i | i | i | i
C[C@@H](NC(=O)C[C@@H]1C[C@@H]2c3cc(NC(=O)Nc4ccccc4F)ccc3O[C@@H]2[C@H](CO)O1)c1ccccc1 | nt | i | nt | nt | nt | nt | nt | nt | nt | nt | nt | nt
CO[C@H]1CN(C)C(=O)c2cc(NC(C)=O)ccc2OC[C@H](C)N(C(=O)C2CCC2)C[C@@H]1C | nt | i | nt | nt | nt | nt | nt | nt | nt | nt | nt | nt
COc1ccc(CCNC(=O)c2cc(-c3ccc(C)c(C)c3O)n[nH]2)cc1OC | i | i | i | nt | i | i | nt | nt | nt | nt | nt | nt
C[C@@H]1CCCCO[C@H](CN(C)S(=O)(=O)c2ccccc2)[C@H](C)CN([C@H](C)CO)C(=O)c2cc(NS(=O)(=O)c3ccccc3)ccc2O1 | nt | i | nt | nt | nt | nt | nt | nt | nt | nt | nt | nt
CN(C)c1ccc(CNc2nc3cc(-c4ccc(F)cc4)sc3c(=O)n2C)cc1 | nt | 77 | nt | i | nt | nt | i | i | i | i | i | i
Cc1cc(C)c2c(N)c(C(=O)Nc3ccccc3Br)sc2n1 | i | 60.6 | i | i | nt | i | i | i | i | i | i | i
Cc1ccc(N=Nc2cc(C)ccc2O)c(C)c1 | i | 86.6 | i | i | i | i | i | ? | i | i | -50.3 | i
O=C(c1cc(COc2ccc(F)cc2Cl)on1)N1CC[C@@H]2CCCC[C@H]2C1 | i | i | i | i | i | i | nt | nt | nt | nt | nt | nt
CO[C@@H]1CN(C)C(=O)c2ccc(NS(C)(=O)=O)cc2OC[C@H](C)N(C(=O)C2CCCC2)C[C@@H]1C | nt | i | nt | nt | nt | nt | nt | nt | nt | nt | nt | nt
c1ccc(-c2cnnc(N3CCCCC3)n2)cc1 | 86 | 55 | i | i | i | i | i | i | i | i | i | i
CC(C)Cc1ccc(-c2ccc3nccn3c2)cc1 | nt | 66.5 | nt | i | nt | nt | i | ? | i | i | i | i
CCn1cnc2cc(NCc3cccs3)ccc21 | i | i | i | i | i | i | nt | nt | nt | nt | nt | nt
C[C@@H]1CN([C@H](C)CO)C(=O)Cc2cc(NC(=O)CCCCCC(=O)Nc3ccccc3N)ccc2O[C@H]1CN(C)Cc1ccc(-c2ccccc2)cc1 | nt | i | nt | nt | nt | nt | nt | nt | nt | nt | nt | nt
CC(C)NC(=O)N[C@@H]1C=C[C@H](CC(=O)NCCCN(C)C)O[C@@H]1CO | nt | i | nt | nt | nt | nt | nt | nt | nt | nt | nt | nt
Cc1cccc(C)c1OCc1cc(C(=O)N2CCC(C3CCCCC3)C2)no1 (stereo not drawn) | i | 56 | i | i | i | i | i | i | i | i | i | i
COc1ccc(NC(=O)N(C)C[C@@H]2Oc3ccc(NS(=O)(=O)c4ccc(OC)cc4)cc3C(=O)N([C@H](C)CO)C[C@H]2C)cc1 | nt | i | nt | nt | nt | nt | nt | nt | nt | nt | nt | nt
c1ccc(CCNc2nc3ccccc3s2)cc1 | nt | 55.3 | i | nt | i | i | i | i | i | i | i | i
CO[C@H]1CN(C)C(=O)c2ccc(NS(=O)(=O)c3c(C)noc3C)cc2OC[C@H](C)NC[C@H]1C | nt | i | nt | nt | nt | nt | nt | nt | nt | nt | nt | nt
C[C@@H]1CCCCO[C@H](CN(C)C)[C@H](C)CN([C@@H](C)CO)C(=O)c2cc(NS(=O)(=O)c3ccc(Cl)cc3)ccc2O1 | nt | i | nt | nt | nt | nt | nt | nt | nt | nt | nt | nt
O=C(c1ccccc1)c1ccccc1 | i | i | i | i | nt | i | nt | nt | nt | nt | nt | nt
COc1ccc(CNc2nc3ccccc3s2)cc1OC | nt | 62.4 | i | i | i | i | i | i | i | i | i | i
